Data from PubChem BioAssay (NCATS).
Inconclusive results are not listed. Where a call stands in place of a potency, no number is given. Activity calls are given as the source filed them. Unless noted, the call rests on the fitted dose curve.

What was measured:
[1] = Confirmatory qHTS to identify inhibitors of SARS-CoV-2 cell entry (AID 1645844); further: nearly all actives have a fitted effect of over 45% in size
Outline: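 HEK293-ACE2, overnight seeding; cpd 1 h, 37C/5% CO2; + SARS-CoV-2-S MLV PP (Wuhan-Hu-1, ΔC19); 48 h; Bright-Glo luminescence. Data normalised to S PP and bald PP wells.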

[2] = Cytotoxicity counterscreen for inhibitors of SARS-CoV-2 cell entry (AID 1645845); further: nearly all actives have a fitted effect of over 50% in size
Outline: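 Counterscreen run in the same HEK293-ACE2 line as the pseudotyped-particle entry assay, without particles. Viability after 48 h at 37 C was read as ATP luminescence, scaled between cell-containing and cell-free wells.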

[3] = Primary qHTS to identify inhibitors of SARS-CoV-2 cell entry (AID 1645846); conditions: activity change, negative = inhibition: at 57.1 µM (top of the series) unless noted; further: nearly all actives have a fitted effect of over 45% in size
Outline: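 Data are normalized to wells receiving SARS-CoV-2-S pseudoparticles and those given bald particles. Entry signal was luciferase luminescence in stable hACE2 Expi293F cells, 48 hr post-infection, after 1 hr compound pretreatment.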

[4] = VSVG counterscreen qHTS to identify inhibitors of SARS-CoV-2 cell entry (AID 1645847); further: nearly all actives have a fitted effect of over 65% in size
Outline: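 Counterscreen using VSV-G (not spike) pseudotyped MLV particles on ACE2-expressing Expi293F cells after 1 h compound preincubation; infection ran 48 h at 37 °C. Data normalized to VSV-G PP and bald-PP wells.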

CRL-7250 = normal cell line; assay: qHTS assay to identify novel small-molecules to repurpose for Merkel cell carcinoma treatment (AID 1296009; active means well fitted curve in the direction sought with a large enough effect; an effect the other way counts as inactive or inconclusive; further: nearly all actives have a fitted effect of over 60% in size); conditions: MCC and control cell lines, CellTiter-Glo viability, 72 h; series mostly up to 92 µM
Outline: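 Dose-response viability screen; 72 hr exposure at 37 degree celsius; CellTiter-Glo added, 10 min room temperature, luminescence read; RLUs scaled between no-cell and DMSO wells.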

[5] = Primary qHTS for inhibitors of SARS-S pseudo-typed particle cell entry (AID 1479145); further: nearly all actives have a fitted effect of over 45% in size
[6] = Primary qHTS for Huh7 cytotoxicity: counterscreen for inhibitors of MERS-S pseudotyped particle cell entry (AID 1479147); conditions: outcome: dose series up to 57.1 µM unless noted
[7] = Primary qHTS for inhibitors of MERS-S pseudo-typed particle cell entry (AID 1479149); further: nearly all actives have a fitted effect of over 60% in size
[8] = Primary qHTS for Vero E6 cytotoxicity: counterscreen for inhibitors of SARS-S pseudo-typed particle cell entry (AID 1479150); conditions: outcome: dose series up to 57.1 µM unless noted
[9] = Confirmatory qHTS for VERO E6 Cytotoxicity Assay: Counterscreen for SARS-CoV-2 CPE Assay (AID 1508605); further: nearly all actives have a fitted effect of over 60% in size
[10] = Confirmatory qHTS for activators (rescue) of SARS-CoV-2 Cytopathic Effect (CPE) (AID 1508606); further: nearly all actives have a fitted effect of over 70% in size; further: potency means the concentration at half of the fitted maximal effect
[11] = qHTS for Inhibitors of the Functional Ribonucleoprotein Complex (vRNP) of Lymphocytic Choriomeningitis Arenaviruses (LCMV): Viability assay - alamar blue signal for LCMV Primary Screen (AID 1347085; calls by dose curve; tested in HEK293 reporter line; further: potency means the concentration at half of the fitted maximal effect; nearly all actives have a fitted effect of over 80% in size)
[12] = qHTS for inhibitors of Rabies Virus screened against the NCATS CANVASS Library (AID 1347402)
[13] = target: Nuclear receptor subfamily 1 group I member 3 (Homo sapiens) (UniProt Q14994); assay: Primary qHTS for antagonist of constitutive androstane receptor (CAR) against the NCATS DSHEA and TCM libraries (AID 1794836; active means well fitted curve in the direction sought with a large enough effect; an effect the other way counts as inactive or inconclusive;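 further: HepG2 cells stably expressing hCAR with CYP2B6 luciferase reporter stimulated by CITCO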)
Outline: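 HepG2-CYP2B6-hCAR cells, attached 5 h, given compounds plus CITCO agonist […], incubated 24 h at 37 C. Luciferase luminescence read, multiplexed with CellTiter-Fluor viability (Ex/Em 405/540 nm).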

Chain of Nuclear receptor subfamily 1 group I member 3 (Homo sapiens) (Q14994 whole entry, looked up): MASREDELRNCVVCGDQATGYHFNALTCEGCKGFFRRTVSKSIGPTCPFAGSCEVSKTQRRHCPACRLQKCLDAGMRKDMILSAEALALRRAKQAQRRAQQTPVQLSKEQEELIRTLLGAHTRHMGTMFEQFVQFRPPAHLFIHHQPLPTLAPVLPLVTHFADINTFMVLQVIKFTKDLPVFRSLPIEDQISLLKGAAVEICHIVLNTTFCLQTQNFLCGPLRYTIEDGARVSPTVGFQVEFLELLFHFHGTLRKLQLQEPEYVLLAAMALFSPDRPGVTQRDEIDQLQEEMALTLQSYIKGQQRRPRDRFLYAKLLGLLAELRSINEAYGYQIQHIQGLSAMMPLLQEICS

In the case of CC[C@@](C)(Nc1ccnc(-c2c[nH]c3ncccc23)n1)C(=O)NCC(F)(F)F, the Potency [1] is reported as “inactive”, the Potency [2] is reported as “inactive” and the activity change, negative = inhibition [3] is reported as -38.3%. For the same compound, the Potency [4] was “inactive” and the Potency (CRL-7250) was “inactive”.

In the case of CC(=O)OC(C)(C)/C=C/C(=O)[C@](C)(O)[C@H]1C(O)C[C@@]2(C)[C@@H]3CC=C4[C@@H](C=C(O[C@@H]5O[C@H](CO)[C@@H](O)[C@H](O)[C@H]5O)C(=O)C4(C)C)[C@]3(C)C(=O)C[C@]12C (stereo not given in full), the Potency [5] is reported as “inactive”, the outcome [6] is reported as “inactive [at 15.3 µM]” and the Potency [7] is reported as “inactive”. The outcome [8] was “inactive [at 15.3 µM]”, the Potency [2] was “inactive” and the Potency (CRL-7250) was “inactive”.

For CCCSc1nc(N[C@@H]2C[C@H]2c2ccc(F)c(F)c2)c2nnn([C@@H]3C[C@H](OCCO)[C@@H](O)[C@H]3O)c2n1, the outcome [6] was “inactive”, the Potency [7] was “inactive” and the outcome [8] was “inactive”. The Potency [2] was “inactive” and the Potency (CRL-7250) was “inactive”.

In the case of C[C@@H]1O[C@@H](O[C@H]2[C@H](OC(=O)[C@]34CCC(C)(C)C[C@H]3C3=CCC5[C@@]6(C)C[C@H](O)[C@H](O[C@@H]7O[C@H](CO)[C@@H](O)[C@H](O)[C@H]7O)[C@@](C)(CO)C6[C@H](O)C[C@@]5(C)[C@]3(C)C[C@H]4O)OC[C@H](O)[C@@H]2O)[C@H](O)[C@H](O)[C@H]1O[C@@H]1OC[C@@H](O)[C@H](O[C@H]2OC[C@](O)(CO)[C@H]2O)[C@H]1O (stereo not given in full), the activity change, negative = cytotoxic [9] is reported as -21.6% [at 3.67 µM] (inactive) and the outcome (CRL-7250) is reported as “inactive [at 9.27 µM]”.

With CCN(CC)CCOCCOC(=O)C(CC)(CC)c1ccccc1 the outcome [6] was “inactive”, the outcome [8] was “inactive” and the Potency [1] was “inactive”. The Potency [2] was “inactive”, the Potency [4] was “inactive” and the Potency (CRL-7250) was “inactive”.

With COc1ccccc1OCCNCC(O)CCOc1cccc2[nH]c3ccccc3c12 (stereo not given) the Potency [9] was “inactive”, the Potency [10] was 10 µM (active) and the Potency (CRL-7250) was “inactive”.

For CCc1c(Cl)c(O)c(Cl)c(O)c1C(=O)O[C@H]1[C@H](O)[C@H](OC)[C@H](OC/C2=C\C=C\C[C@H](O)/C(C)=C\[C@H](CC)[C@@H](O[C@@H]3OC(C)(C)[C@@H](OC(=O)C(C)C)[C@H](O)[C@@H]3O)/C(C)=C/C(C)=C/C[C@@H]([C@@H](C)O)OC2=O)O[C@@H]1C, the Potency [5] was “inactive”, the outcome [6] was “inactive” and the outcome [8] was “inactive”. The Potency (CRL-7250) was “inactive”.

With CC(=O)O[C@]1(C(C)=O)CC[C@H]2[C@@H]3C=C(Cl)C4=CC(=O)[C@@H]5C[C@H]5[C@]4(C)[C@@H]3CC[C@@]21C the Potency [11] was 24.3 µM (active) and the Potency (CRL-7250) was “inactive”.

For CCc1cccc(CC)c1-n1c(C=C(C)C)c(C(=O)N2CCNCC2)cc(-c2nc(-c3ccc(C(F)(F)F)cc3)cs2)c1=O, the Potency [9] was “inactive”, the Potency [10] was “inactive” and the Potency (CRL-7250) was “inactive”.

In the case of O=c1[nH]c2ccccc2n1CCN1CCN(c2cccc(C(F)(F)F)c2)CC1, the outcome [6] is reported as “inactive”, the outcome [8] is reported as “inactive” and the Potency [2] is reported as “inactive”. The Potency (CRL-7250) was “inactive”.

For CC(C)c1ccc2c(c1)CCC1[C@](C)(C(=O)O)CCC[C@]21C (stereo not given in full), the outcome [12] was “inactive” and the Potency (CRL-7250) was “inactive”.

With COc1ccc(CN2CCN(CCCSc3cc(C(C)(C)C)c(O)c(C(C)(C)C)c3)CC2)c(OC)c1OC the Potency [9] was “inactive” and the outcome (CRL-7250) was “inactive [at 9.27 µM]”.

In the case of Cc1[nH]c(/C=C2\C(=O)Nc3ccc(S(=O)(=O)N(C)c4cccc(Cl)c4)cc32)c(C)c1C(=O)N1CCN(C)CC1, the Potency [9] is reported as “inactive”, the Potency [10] is reported as “inactive” and the Potency [2] is reported as “inactive”. For the same compound, the Potency (CRL-7250) was “inactive”.

In the case of COc1cc(S(C)(=O)=O)ccc1Nc1nc2ccc(-c3ccc(NC(=O)[C@H](C)c4ccc(F)cc4)cc3)cn2n1, the Potency [2] is reported as “inactive” and the Potency (CRL-7250) is reported as “inactive”.

With COCCOc1ccc(N2CCN(CCn3ncc4c3nc(N)n3nc(-c5ccco5)nc43)CC2)cc1 the Potency [2] was “inactive”, the activity change, negative = inhibition [3] was -15.3% and the Potency (CRL-7250) was “inactive”.

In the case of CC(=O)C1=C(O)C=C2Oc3c(C(C)=O)c(O)c(C)c(O)c3[C@]2(C)C1=O, the Potency [13] is reported as “inactive” and the Potency (CRL-7250) is reported as “inactive”.
